From PubChem BioAssay
NPC1 promoter act: activates the NPC1 promoter. Huh7 NPC1 promoter luciferase reporter, 24 h. Potency, µM (series often up to 9.22 µM), without a hit: top-dose activation, most hits filed as activators. 320,000 compounds, 2.4% hits; also: % of control where 0% means no effect; nearly all actives have a fitted effect of over 60% in size
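Stably transfected Huh7 (NPC1 promoter→luciferase), 1500 cells/well in Opti-MEM + 10% FBS, 2 h settle, then compound 24 h at 37 °C. Luminescence after 10 min with Amplite reagent.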
ELG1 repair inh: inhibitors of ELG1-dependent DNA repair in HEK293T cells. 330,000 compounds, 2.3% hits. AID 504467. HEK293T ELG1-luciferase reporter, luminescence, 16 h; DNA damage induced by 5-fluorouridine. Potency, µM (top dose mostly 46.1 µM), without a hit: at the highest dose activity change, negative = inhibition, actives largely listed as inhibitors; also: % is scaled to controls: 0 for no effect and ±100 for the full control effect; nearly all actives have a fitted effect of over 55% in size
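Overnight (16 hr) co-exposure of 2,000 cells/well to 5-fluorouridine and compound at 37 °C preceded detection. Luciferase was quantified via ONE-Glo luminescence; loss of signal denotes inhibition.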
ELG1 genotoxic: genotoxicity induction in ELG1-luciferase HEK293T cells; Potency, µM (doses to about 46 µM), for inactives: top-dose activity change, positive = activation, hits mostly activators; HEK293T ELG1-luciferase reporter, luminescence, 16 h; 330,000 compounds, 1.3% hits; also: % of control where 0% means no effect; nearly all actives have a fitted effect of over 60% in size
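Genotoxicity was scored as increased ELG1-luciferase reporter signal, measured by ONE-Glo luminescence (30 min, room temperature). Compound or vehicle exposure of the HEK293T reporter cells lasted 16 hr at 37°C.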
Rab9 prom act: activates the Rab9 promoter. Huh7 Rab9 promoter-luciferase reporter, luminescence, 24 h. Potency, µM (top dose mostly 9.22 µM), for the others: at the highest dose activation, negative = inhibition, usual class: activators. 320,000 compounds, 2.8% hits. AID 485297; also: % of control where 0% means no effect; nearly all actives have a fitted effect of over 60% in size
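Quantitative HTS format; Huh7 Rab9-luciferase reporter cells (1500/well) receive compound 2 h post-plating, incubate 24 h at 37 °C, then get luciferase reagent for 10 min before luminescence reading.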
SMN2 splice enh: increases expression of the SMN2 splice variant. HEK293 SMN2-luciferase splicing reporter, luminescence, 30-36 h. Potency, µM (titrated, usually from 46.1 µM), for inactives: top-dose activity change, positive = activation, hits mostly activators. 210,000 compounds, 2.8% hits. AID 1458; also: % of control where 0% means no effect; nearly all actives have a fitted effect of over 55% in size
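HEK293 cells carry an SMN2 […]–luciferase reporter in which exon 7 inclusion puts luciferase in frame. Cells were plated 10-12 h before compound addition, then incubated 30-36 h at 37C. ONE-Glo luminescence was read; sodium butyrate at 4.5 mM final served as control.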
FLuc counter: firefly luciferase modulation, counter-screen for miR-21 project. P08659. purified FLuc, Km substrates, luminescence inhibition. Potency, µM (titrated, usually from 57.5 µM), inactives show at the highest dose activity change, negative = inhibition, usual class: inhibitors. 360,000 compounds, 6.9% hits. AID 588342;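 also: plate controls were vehicle for no effect and reference inhibitor for full effect; nearly all actives have a fitted effect of over 55% in size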
Target sequence (P08659 whole entry, looked up): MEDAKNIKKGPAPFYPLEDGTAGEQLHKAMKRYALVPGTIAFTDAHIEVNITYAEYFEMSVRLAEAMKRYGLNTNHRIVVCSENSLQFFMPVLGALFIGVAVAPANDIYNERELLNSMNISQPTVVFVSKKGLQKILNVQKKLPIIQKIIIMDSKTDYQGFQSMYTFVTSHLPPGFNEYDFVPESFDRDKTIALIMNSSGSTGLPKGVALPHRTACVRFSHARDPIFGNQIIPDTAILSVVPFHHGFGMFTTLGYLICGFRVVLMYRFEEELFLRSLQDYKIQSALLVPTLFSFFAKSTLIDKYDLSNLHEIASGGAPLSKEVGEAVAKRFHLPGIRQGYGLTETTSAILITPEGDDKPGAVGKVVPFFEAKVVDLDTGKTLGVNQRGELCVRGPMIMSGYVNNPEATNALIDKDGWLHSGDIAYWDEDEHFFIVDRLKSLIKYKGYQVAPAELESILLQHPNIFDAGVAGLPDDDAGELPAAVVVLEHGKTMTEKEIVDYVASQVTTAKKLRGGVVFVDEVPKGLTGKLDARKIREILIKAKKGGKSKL
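Purified P. pyralis luciferase, 10 nM final, with Km-level 10 uM D-luciferin and 10 uM ATP in 50 mM Tris acetate pH 7.5, 10 mM Mg acetate, 0.01% Tween-20, 0.05% BSA; 6-point qHTS titration about 60 µM downward; luminescence read.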
The depositor's hits bear a star; u = inconclusive; x = not tested or not shown; [ ] = remark or other dose. Most compounds without a hit are left out; they make up all but 9.2% or so of the library. Calls follow the shape of the dose curve; as a rule, active = well fitted curve in the direction sought with a large enough effect; inconclusive = small, poorly fitted or top-dose-only effect, or another doubt; inactive = no such curve, though single readings can be large; an effect the other way counts as inactive or inconclusive. Potency is read from the fitted curve at half-maximal effect.

SMILES	NPC1 promoter act	ELG1 repair inh	ELG1 genotoxic	Rab9 prom act	SMN2 splice enh	FLuc counter
COc1ccc(NC(=O)C(=O)NCCc2csc(-c3ccc(Cl)cc3)n2)cc1OC	x	x	x	x	x	-1.8%
COc1ccc2c(c1)CC/C(=C/c1ccco1)C2=O	2.24µM*	u	u	3.55µM*	17.8µM*	0.675µM*
C/C(=N\Nc1cc(N2CCOCC2)ncn1)c1ccc(O)cc1	-0.5%	21.0%	9.4%	2.7%	x	19µM*
COC(=O)c1sccc1S(=O)(=O)N(CC(=O)NCc1ccc(C)cc1)c1ccc(C)c(C)c1	x	x	x	x	x	-9.3%
COc1cc(Cl)ccc1OCc1cc(C(=O)NCc2cc(C(C)C)no2)no1	u	u	u	1.26µM*	x	9.53µM*
COc1ccccc1CC(=O)Nc1ccc(NC(=O)c2cccs2)cc1	0.9%	27.5%	14.6%	15.3%	x	1.3%
Cc1c(NC(=O)c2cc3c(s2)-c2ccccc2OC3)cccc1[N+](=O)[O-]	-0.1%	23.1µM*	-10.1%	-9.0%	x	-5.5%
CC(C)(C)OC(=O)[C@H](Cc1ccccc1)NC(=O)c1nc[nH]c1C(=O)NC1CCN(C(=O)OC(C)(C)C)CC1	1.7%	-19.4%	-11.4%	11.2%	x	-2.1%
COc1ccc(-c2nc(NC(=O)c3cc(C(C)(C)C)nn3C)sc2C)cc1	-5.0%	8.2µM*	-8.9%	-3.2%	-42.6%	-7.8%
Cc1ccc(S(=O)(=O)N2CCN(Cc3noc(CCC(=O)N4CCCCC4)n3)CC2)c(C)c1	x	x	x	x	x	-1.7%
CCc1nnc(NC(=O)c2ccc(COc3cccc(C)c3)o2)s1	-2.6%	-4.1%	1.5%	-0.4%	x	-2.3%
Cc1cc(N2CCCC2)ccc1/C=C1/C(=O)N(C)C(=S)N1C	-16.9%	-16.0%	-0.1%	-16.6%	-14.6%	-14.6%
CN1CCN(c2ccc(C(CC(N)=O)NC(=O)Cc3cccc4ccccc34)cc2[N+](=O)[O-])CC1 (stereo not given)	-0.1%	9.6%	0.6%	1.6%	x	-0.7%
CSc1nc(N)nc(SCC(=O)C23CC4CC(CC(C4)C2)C3)c1C#N	-0.9%	20.6µM*	-6.2%	0.0%	-46.7%	2.9%
CCCCN(CC)C(=O)CSc1nc2c(sc(=S)n2-c2ccc(OCC)cc2)c(=O)[nH]1	-1.6%	-9.0%	-5.6%	0.7%	-26.6%	16.9µM*
COc1ccc(-c2nc(SCC(=O)Nc3cc(C)on3)n[nH]2)cc1	-0.4%	-17.3%	10.9%	0.5%	-10.8%	21.3µM*
Cc1nn(CC(=O)NCc2ccc(-n3cccn3)cc2)c(C)c1[N+](=O)[O-]	-2.2%	-13.0%	-3.4%	-5.2%	-0.2%	3.5%
CCOC(=O)N1CCC(c2cc(=O)n3[nH]c(-c4ccccc4)cc3n2)CC1	0.3%	5.4%	2.3%	-1.0%	8.6%	-2.6%
CC(C)Oc1ccc(C(=O)NC2CCCCC2)cc1	2.82µM*	u	18.4µM*	3.98µM*	u	10.7µM*
O=C(Nc1ccccc1)Nc1ccc2nnsc2c1	u	u	6.0%	3.98µM*	x	7.57µM*
COC(=O)c1cc(Cl)ccc1NC(=O)CSc1ncc(S(=O)(=O)c2ccc(Br)cc2)c(=O)[nH]1	x	x	x	x	0.9%	10.7µM*
CCOC(=O)CSC1=NC(=O)/C(=C\c2ccc(Cl)cc2)S1	-19.7%	22.3%	u	-7.6%	x	10.7µM*
C=CCNC(=O)c1cc2c(=O)n3ccccc3nc2s1	2.51µM*	u	u	1.78µM*	x	16.9µM*
COc1cccc(NC(=O)CN(C)CC(=O)Nc2ccc(C)c([N+](=O)[O-])c2)c1	-4.0%	18.3µM*	-23.8%	-9.3%	x	4.6%
CCOC(=O)N1CCN(C(=O)CNC(=O)c2ccc(Br)o2)CC1	-3.0%	-4.9%	-2.1%	4.0%	x	-1.5%
SMILES	NPC1 promoter act	ELG1 repair inh	ELG1 genotoxic	Rab9 prom act	SMN2 splice enh	FLuc counter
Oc1ccc(OCc2ccccc2)cc1	x	x	x	x	4.4%[20.6 µM]	x
COc1ccc(NC(=O)c2ccc3snnc3c2)cc1	u	u	u	2.82µM*	12.6µM*	9.53µM*
CCOc1ccc(C(C)=O)cc1COC(=O)c1ccc2c(c1)NC(=O)CS2	-5.7%	16.4µM*	-6.5%	-3.9%	x	x
Cc1ccccc1NC(=O)c1cc2ccccn2n1	3.55µM*	u	u	1.41µM*	x	3.38µM*
CCOc1ccc(NC(=O)Cn2nc(C(N)=O)c3ccccc3c2=O)cc1S(=O)(=O)N1CCCC1	1.1%	6.5%	-0.6%	0.6%	x	-4.0%
O=C(Cn1nnc(-c2ccccc2Cl)n1)Nc1cccc(S(=O)(=O)N2CCCC2)c1	x	23.1µM*	-3.3%	x	x	x
Cc1cccc(-c2cnn(-c3ccccc3)c2N)c1	u	u	u	3.55µM*	x	6.75µM*
CC(C)(C)c1ccc(Oc2ccc(NC(=O)c3cccs3)cn2)cc1	-13.9%	6.51µM*	-8.9%	-24.3%	x	u
Cc1cccc(NC(=O)/C(C#N)=C/c2ccc(F)cc2)n1	1.5%	-5.8%	-8.2%	0.4%	x	5.36µM*
Cc1nc2ccc(NC(=O)COc3ccccc3)cc2s1	3.4%	u	15.8%	17.9%	10.2%	u
CC1(C)Cc2c(sc3nc(-c4cc5ccccc5o4)n(N)c(=O)c23)CO1	3.16µM*	u	0.8%	2.82µM*	11.2µM*	6.01µM*
Cc1ccc(Cl)cc1Nc1sc(C(=O)c2ccc(F)cc2)c(N)c1S(C)(=O)=O	x	x	x	x	-25.0%	0.7%
Cc1ccc(C(=O)Oc2ccc3c(c2)ncn3C)cc1	3.9%	u	4.7%	-15.9%	x	3.01µM*
CCCCn1c(SCC(=O)Nc2nnc(C)s2)nc2c1c(=O)n(C)c(=O)n2C	-3.1%	9.3%	0.3%	-0.7%	-2.2%	0.3%
C/C(=C\c1ccc(N)cc1)c1nc2ccccc2[nH]1	2.51µM*	u	u	2.24µM*	x	3.01µM*
Cc1oc(-c2ccc(Cl)cc2)nc1CSc1nnc(C)n2c1cc1sccc12	x	x	x	x	x	4.1%
COc1cc(C(c2c(C)[nH][nH]c2=O)c2c(C)[nH][nH]c2=O)ccc1OCc1ccc([N+](=O)[O-])cc1	18.6%	u	18.4µM*	-0.4%	17.8µM*	-19.7%
Cc1cc(/C=C2\C(=N)N3N=CSC3=NC2=O)c(C)n1Cc1ccccc1	u	u	u	u	x	1.35µM*
c1ccc2[nH]c(SCC3CCCCO3)nc2c1 (stereo not given)	1.78µM*	u	u	1.41µM*	188.4%	19µM*
O=C(Nc1nc2cc3c(cc2s1)OCCO3)c1cccc(N2C(=O)CCC2=O)c1	u	u	8.6%	u	x	0.757µM*
CCC(=O)N1CCC2(CC1)Oc1ccc(F)cc1C(=O)C21CC(c2ccc(Cl)cc2)=NO1 (stereo not given)	-9.5%	-5.1%	-8.4%	-11.2%	x	-1.8%
Nc1nc(CN2CCCCCC2)nc(Nc2ccccc2)n1	7.4%	3.7%	2.3%	-2.4%	7.0%	0.4%
CC(=O)Oc1ccc2c(=O)c(Oc3ccccc3[N+](=O)[O-])coc2c1	-1.1%	1.8%	-1.5%	-1.3%	11.2%	-8.1%
